Sampled rows, rich in hits. Any-hit rate of the full collection: about 7.3%.
AmpC detergent: qHTS Inhibitors of AmpC Beta-Lactamase (assay with detergent); AmpC hydrolysis of nitrocefin, absorbance 480 nm, 0.01% Triton; P00811; 370,000 compounds, 0.041% hits; Potency, µM (top dose mostly 114 µM), inactives show at the top dose activity change, negative = inhibition, usual class: inhibitors;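 note: potency is the fitted concentration of half-maximal effect; 0% = no-compound wells and -100% = no-enzyme wells; nearly all actives have a fitted effect of over 25% in size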
Target sequence (P00811 whole entry, looked up): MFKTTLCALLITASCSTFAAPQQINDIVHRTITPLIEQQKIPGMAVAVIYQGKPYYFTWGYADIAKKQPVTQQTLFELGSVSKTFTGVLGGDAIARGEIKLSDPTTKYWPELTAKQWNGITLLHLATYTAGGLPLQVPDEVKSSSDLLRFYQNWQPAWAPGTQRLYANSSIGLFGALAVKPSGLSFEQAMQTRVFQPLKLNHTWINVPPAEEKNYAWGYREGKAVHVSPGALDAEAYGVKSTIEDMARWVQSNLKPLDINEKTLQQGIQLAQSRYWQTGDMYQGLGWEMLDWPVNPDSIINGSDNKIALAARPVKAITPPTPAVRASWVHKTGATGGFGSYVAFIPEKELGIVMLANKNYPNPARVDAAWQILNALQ
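AmpC (5.3 nM in the dispensed reagent) in 20 mM phosphate pH 7.0 with 0.01% (detergent screen) or 0.0001% Triton X-100 was preincubated with compounds for 15 min at room temperature. Nitrocefin was then added from an 800 uM solution, and hydrolysis was followed at 480 nm.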
FMDV inh: High Throughput Screening for Foot and Mouth Disease Virus Antivirals. FMDV antiviral cell-based qHTS. Potency, µM (doses to about 57.9 µM), for the others: at the highest dose activity change, negative = inhibition, most hits filed as inhibitors. 410,000 compounds, 1.2% hits; calls by dose curve; tested in HEK293T cells; note: read-out not given here; potency is the fitted concentration of half-maximal effect; nearly all actives have a fitted effect of over 45% in size
HCV inh: qHTS Assay for Inhibitors of Hepatitis C Virus (HCV); Potency, µM (titrated, usually from 41.8 µM), inactives show at the highest dose activity change, negative = inhibition, hits mostly inhibitors; Huh7.5.1 HCVcc-Cre infection, luciferase reporter, 44 h; 340,000 compounds, 3.4% hits; note: potency is the fitted concentration of half-maximal effect
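Cells seeded at 1,000/well and cultured 4 h, then compounds added followed by HCVcc-Cre virus (~0.5 moi). After 44 h further culture, luciferase substrate was added, plates held 15 min at room temperature, and luminescence read for 15 sec.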
AmpC inh no detg: qHTS Inhibitors of AmpC Beta-Lactamase (assay without detergent) | AmpC nitrocefin hydrolysis, absorbance 480 nm, 0.0001% Triton | 330,000 compounds, 0.52% hits | AID 485341, 2010 | Potency, µM (highest dose often 57.1 µM), without a hit: at the top dose activity change, negative = inhibition, most hits filed as inhibitors;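 note: potency is the fitted concentration of half-maximal effect; plate controls were no compound for no effect and no enzyme for full effect; nearly all actives have a fitted effect of over 20% in size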
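20 mM phosphate pH 7.0 + 0.01% (detergent screen) or 0.0001% Triton X-100; 5.3 nM AmpC reagent; cpd preinc 15 min RT; nitrocefin (800 uM stock) to start; A480 q20 s × 4 min; Activity was normalised to no-enzyme and no-compound control wells.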
HCMV inh: qHTS Assay for inhibitors of the human cytomegalovirus (HCMV). HFF cells, HCMV-luciferase reporter, 72 h; active compounds read low. activity change, negative = inhibition, % at 57.5 µM. 410,000 compounds, 4.5% hits. AID 1259415, 2018; in the data active = activity change below about -60%; inconclusive = no clear call, values can overlap the other calls; inactive = above about -39%
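Two compound doses tested in HFFs infected with HCMV-luciferase, MOI 1 PFU/cell, 72 h at 37C. Lysate luminescence read with OneGlo; data normalized against buffer-only and 10uM Salinomycin inhibitor controls.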
An asterisk follows results filed as active; u = inconclusive; x = no result given; [ ] = dose if it differs, or a comment. Unless noted, calls come from the whole dose curve; as a rule, active = well fitted curve in the direction sought with a large enough effect; inconclusive = small, poorly fitted or top-dose-only effect, or another doubt; inactive = no such curve, though single readings can be large; an effect the other way counts as inactive or inconclusive. Unless noted, % is set by controls: 0 for no effect and ±100 for the full control effect.

SMILES | AmpC detergent | FMDV inh | HCV inh | AmpC inh no detg | HCMV inh
C=CCC[C@H](Cc1ccc(F)cc1)C(=O)OC[C@H](C)NC(=O)[C@H](CC=C)CC(=O)NCCO | x | -14% | 5% | 244% | -69*
CCCS(=O)(=O)NCCc1sc2nc(-c3ccc(Cl)cc3)nn2c1C | -2% | -16% | x | x | -66*
O=[N+]([O-])/C=C/c1c(Cl)cccc1Cl | x | 7.9µM* | 8.9µM* | x | -19
COc1ccc(CNCCc2ccc(Cl)cc2)cc1OCc1ccccc1 | 0% | -21% | u | 17% | x
CCOc1ccc(NS(=O)(=O)c2ccc(C(=O)N(C)Cc3cccc(OC)c3OC)cc2)cc1 | -2% | -20% | 13µM* | 104% | -31
CCn1c(C)c(P(c2ccccc2)c2ccccc2)[n+]2ccccc12 | -4% | u | -15% | -11%[11.4 µM] | -61*
CCc1nc(C)cn1S(=O)(=O)c1ccc(Cl)c(Cl)c1OC | -4% | u | x | x | -75*
CCNC(=O)C(=O)Nc1ccc([N+](=O)[O-])cc1 | -8% | 26% | -4% | -11% | 18
CSc1ccc(CCNC(=O)c2ccc(-n3c(C)cc4c3CCCC4)cc2)cc1 | 13% | -19% | x | x | -98*
COc1cc(C)ccc1OCC(=O)OCC(=O)c1[nH]c(C)c(C(C)=O)c1C | x | -22% | -5% | 2% | -5
CCn1cc(C2=NOC(C(=O)Nc3cccc(C(C)=O)c3)C2)c(C)n1 (stereo unspecified) | -2% | u | 6.3µM* | -4% | -64*
COc1ccc(Cl)cc1NC(=O)c1ccco1 | 0% | -10% | 11µM* | -18% | -5
COc1ccc(NC(=O)CN(C)CC(=O)Nc2cccc(F)c2)cc1S(=O)(=O)N1CCCCC1 | x | -6% | -8% | x | -24
COc1ccc(Cn2c(=O)[nH]c3cc(C(=O)NC4CCN(Cc5ccccc5)CC4)ccc32)cc1 | 6% | u | 10µM* | 48% | -23
CCOc1ccc(S(=O)(=O)Nc2ccc(C(=O)N(CC)CC(=O)NCc3cccs3)cc2)cc1 | x | -13% | x | x | -72*
CC(=O)c1ccccc1NC(C(=O)NC(C)(C)CC(C)(C)C)C1CC1 (stereo unspecified) | x | x | x | x | -13
CC(=O)c1ccc(N2CCN(c3ccccc3O)CC2)c([N+](=O)[O-])c1 | 3% | u | -23% | -17% | -6
CCN(CC)C(=O)c1sc2nc(-c3cccs3)cc(-c3ccc(Cl)cc3)c2c1N | 2% | -15% | u | -34% | -33
Cc1ccc(NC(=O)c2oc3ccc(S(=O)(=O)N4CCCCCC4)cc3c2C)cc1Cl | 8% | u | x | x | -15
Cc1cc(/C=C(/C#N)C(=O)O)c(C)n1CCC(C)C | 1% | 8% | 12% | -16% | -68*
Cc1cc2c(n1-c1ccc(C(=O)NCCc3ccc(Cl)cc3)cc1)CCCC2 | 13% | -9% | x | x | -22
O=c1cc2oc3cc(O)c(O)cc3c(-c3ccccc3O)c-2cc1O | 1% | 0% | -27% | 16µM* | x
CC(C)C(=O)N1CCN(c2ccccc2NC(=O)c2cccc3ccccc23)CC1 | -1% | u | u | 81% | -65*
Cc1cccc(N(CC(O)CN2CCCC2)S(=O)(=O)c2ccccc2)c1 (stereo unspecified) | -10% | 22% | 13% | -2% | 25
COc1cc(CNC(C)(C)CO)cc(Br)c1OCc1ccc(Cl)cc1 | -5% | 0% | 5µM* | 60% | u
SMILES | AmpC detergent | FMDV inh | HCV inh | AmpC inh no detg | HCMV inh
COc1ccc2nc(C)cc(SCC(=O)N/N=C/c3ccccc3)c2c1 | 2% | u | -2% | 19% | -60*
O=C(CSc1nc(-c2ccc(F)cc2)nc2c1Cc1ccccc1O2)Nc1ccc(C(=O)O)cc1 | 63µM* | -8% | 15% | -32% | 3
CCc1ccc(NC(=O)CSC2=Nc3ccccc3C3=NC(CCC(=O)NCc4ccccc4)C(=O)N23)cc1 (stereo unspecified) | 11% | 13% | x | x | 13
Cc1ccc(C(=O)N/N=C/c2ccc([N+](=O)[O-])s2)cc1 | -16% | 2.8µM* | 2.8µM* | -40% | -24
COCCNc1nc(NCc2ccccc2)nc2ccsc12 | x | u | x | x | -61*
CNc1ccc(S(=O)(=O)NCC(=O)OCC(=O)Nc2cccc(Cl)c2Cl)cc1[N+](=O)[O-] | -4% | -3% | -6% | 25µM* | -5
COc1ccccc1C(CNC(=S)NCc1ccccc1)N1CCCC1 (stereo unspecified) | 4% | -5% | -19% | -17% | -72*
CCOC(=O)c1cnc(-n2nc(C)cc2C)nc1NCCO | u | -10% | -2% | 0% | 18
COc1ccc(NC(=O)CCc2nc(C3=CCN(Cc4cccc(Cl)c4)CC3)no2)cc1OC | 3% | 32µM* | x | x | -18
Nc1c2c(nc3ccc(Br)cc13)N(Cc1ccccc1)CC2 | u | -10% | 10µM* | -40% | -32
CCOc1ccccc1C(=O)N[C@H](C(=O)OCc1cc(=O)oc2cc(C)ccc12)C(C)C | u | 10% | 10µM* | 9% | -23
O=C(c1ccc(Cl)c(S(=O)(=O)N2CCCCC2)c1)N1CCN(Cc2ccccc2)CC1 | -5% | 0% | u | 125% | -61*
Cc1ccc2c(C)nc(Nc3nc(CSc4nnc(C)s4)cc(=O)[nH]3)nc2c1 | 1% | -8% | u | -3% | -99*
CCN(CC)C(=O)c1cc(S(=O)(=O)N2CCCCC2)c[nH]1 | -2% | -14% | -15% | -15% | 0
C/C(C=O)=C/c1ccccc1 | -9% | -11% | 50% | -7% | 34
O=C(CSCc1nc2ccccc2[nH]1)N1CCN(c2ccc(F)cc2)CC1 | -10% | 35µM* | 13µM* | -17% | -33
COc1ccc(Nc2c(-c3ccsc3)nc3nc(C)cc(C)n23)cc1 | 5% | -1% | x | x | 8
CCCc1nnc(SCC(=O)Nc2ccccc2Cl)n1CC1CCCO1 (stereo unspecified) | -1% | 3% | 15% | 2% | -3
COC(=O)c1ccc(NC(=O)c2nc(S(=O)(=O)Cc3cccc(C)c3)ncc2Cl)cc1 | -19% | 28µM* | u | -31% | -101*
COc1cc(/C=C/C(=O)c2ccc3c(c2)OCO3)cc(Cl)c1O | -10% | 30% | -19% | -36% | -62*
